Data as given in the supplement of paper PMC7595190.
Values without a mark were called inactive.

Tested on: MV4-11
Assay: CellTox Green cytotoxicity fluorescence relative to DMSO vehicle (fold of vehicle RFU); higher = more cell death (loss of membrane integrity), active = 2 or more
Experimental: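 Paediatric AML cell lines (MV4-11, CMK, Kasumi-1; 4x10^4 cells/well, 96-well) treated with single compounds from the Selleckchem apoptosis library at 0.01, 0.1 and 1 µM. Cytotoxicity was read with CellTox Green (RFU, Ex 485/Em 520) at 24, 48 and 72 h and normalised to the 0.1% DMSO vehicle. Normalised RFU >= 2 was taken as a successful, cell-killing treatment.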

CN[C@@H](C)C(=O)N[C@H](C(=O)N1CCC[C@H]1C(=O)Nc1snnc1-c1ccccc1)C1CCCCC1
CellTox Green cytotoxicity fluorescence (0.01 µM, 24 h): 1.01
CellTox Green cytotoxicity fluorescence (0.01 µM, 48 h): 0.97
CellTox Green cytotoxicity fluorescence (0.01 µM, 72 h): 0.974
CellTox Green cytotoxicity fluorescence (0.1 µM, 24 h): 0.988
CellTox Green cytotoxicity fluorescence (0.1 µM, 48 h): 0.993
CellTox Green cytotoxicity fluorescence (0.1 µM, 72 h): 1
CellTox Green cytotoxicity fluorescence (1 µM, 24 h): 1.01
CellTox Green cytotoxicity fluorescence (1 µM, 48 h): 1.03
CellTox Green cytotoxicity fluorescence (1 µM, 72 h): 1.04

CCCCC(C=O)NC(=O)C(CC(C)C)NC(=O)C(CC(C)C)NC(C)=O (stereo unspecified)
CellTox Green cytotoxicity fluorescence (0.01 µM, 24 h): 0.985
CellTox Green cytotoxicity fluorescence (0.01 µM, 48 h): 1.01
CellTox Green cytotoxicity fluorescence (0.01 µM, 72 h): 1.01
CellTox Green cytotoxicity fluorescence (0.1 µM, 24 h): 1.01
CellTox Green cytotoxicity fluorescence (0.1 µM, 48 h): 1.02
CellTox Green cytotoxicity fluorescence (0.1 µM, 72 h): 1.01
CellTox Green cytotoxicity fluorescence (1 µM, 24 h): 1.16
CellTox Green cytotoxicity fluorescence (1 µM, 48 h): 2.16 (active)
CellTox Green cytotoxicity fluorescence (1 µM, 72 h): 2.42 (active)

O=C(COc1ccc(Cl)cc1)NC1CCC(NC(=O)COc2ccc(Cl)cc2)CC1 (stereo unspecified)
CellTox Green cytotoxicity fluorescence (0.01 µM, 24 h): 0.993
CellTox Green cytotoxicity fluorescence (0.01 µM, 48 h): 0.994
CellTox Green cytotoxicity fluorescence (0.01 µM, 72 h): 0.983
CellTox Green cytotoxicity fluorescence (0.1 µM, 24 h): 1.01
CellTox Green cytotoxicity fluorescence (0.1 µM, 48 h): 1.02
CellTox Green cytotoxicity fluorescence (0.1 µM, 72 h): 1.01
CellTox Green cytotoxicity fluorescence (1 µM, 24 h): 0.994
CellTox Green cytotoxicity fluorescence (1 µM, 48 h): 1.01
CellTox Green cytotoxicity fluorescence (1 µM, 72 h): 0.992

Cc1nc(Nc2ncc(C(=O)Nc3c(C)cccc3Cl)s2)cc(N2CCN(CCO)CC2)n1 [Dasatinib Monohydrate]
CellTox Green cytotoxicity fluorescence (0.01 µM, 24 h): 1
CellTox Green cytotoxicity fluorescence (0.01 µM, 48 h): 0.989
CellTox Green cytotoxicity fluorescence (0.01 µM, 72 h): 0.978
CellTox Green cytotoxicity fluorescence (0.1 µM, 24 h): 0.993
CellTox Green cytotoxicity fluorescence (0.1 µM, 48 h): 0.983
CellTox Green cytotoxicity fluorescence (0.1 µM, 72 h): 0.97
CellTox Green cytotoxicity fluorescence (1 µM, 24 h): 1.02
CellTox Green cytotoxicity fluorescence (1 µM, 48 h): 1.01
CellTox Green cytotoxicity fluorescence (1 µM, 72 h): 1.01
